MARV entry inh = inhibitors of Marburg virus binding or cell entry; actives 1.8% (n = 300,000); AID 540276; Marburg virus pseudotyped entry inhibition, cell reporter; Potency, µM (highest dose often 37.8 µM), actives largely listed as inhibitors; calls by dose curve; tested in HEK293 cells
Shiga toxin inh = inhibitors of Shiga toxin in Vero cells; Vero cells, Shiga toxin protein synthesis inhibition reporter; inhibition, % at 38.7 µM; actives 9.2% (n = 290,000); AID 2315; in the data active means inhibition mostly above about 28%, no sharp cut-off; inactive means mostly below about 43%
Cycloheximide cs = affects cycloheximide protein synthesis inhibition readout, counter-screen. actives 12% (n = 300,000). max response, %. cell reporter, cycloheximide protein synthesis inhibition counterscreen; in the data active means max response mostly above about 13%, no sharp cut-off; inactive means mostly below about 14%; further: read at 38.3 µM for the half of the compounds with a filed dose
LASV entry inh = blocks Lassa virus binding to or entry into cells; Lassa virus pseudotype entry inhibition, cell reporter; Potency, µM (top dose mostly 37.9 µM), usual class: inhibitors; actives 1.2% (n = 300,000); AID 540256; calls by dose curve; tested in HEK293 cells; further: nearly all actives have a fitted effect of over 50% in size
AMA1 RON2 block = inhibitors of Plasmodium falciparum AMA1-RON2 interaction; AlphaScreen AMA1-biotinylated RON2 peptide binding; Potency, µM (highest dose often 58.2 µM), usual class: inhibitors; actives 0.2% (n = 360,000); AID 720542; active means well fitted inhibition curve with a large enough effect; inconclusive means small, poorly fitted or top-dose-only effect; inactive means no such curve, though single readings can be large or run the other way; further: nearly all actives have a fitted effect of over 45% in size
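AMA1 (3D7) with his tag at 25 nM final met compounds first, then biotinylated RON2 peptide at 25 nM; detection used donor plus acceptor beads, 10 µg/mL apiece, read by AlphaScreen after 30 min at room temperature.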
Of the large screens only hits and unclear results are named; the others gave an inactive call. Only a selection was taken, and hits are over-represented in it overall.

COc1cc(/C=N/NC(=O)CC2(C)OCCCO2)ccc1OCc1ccccc1	Cycloheximide cs 23
CCOC(=O)c1c(C)oc2ccc(O)c(CN3CCCCC3)c12	MARV entry inh inconclusive, LASV entry inh inconclusive
CCOC(=O)c1c(C)oc2c1c(C=NCCC(=O)O)c(O)c1ccccc12	LASV entry inh inconclusive
Cc1ccc(Cn2c(CCNC(=O)c3cccc(C)c3)nc3ccccc32)cc1	MARV entry inh inconclusive (no result: AMA1 RON2 block)
CC(Oc1ccc(Cl)cc1)C(=O)Nc1ccc(S(=O)(=O)Nc2nccs2)cc1 (stereo not given)	MARV entry inh inconclusive, LASV entry inh inconclusive
Cc1cc(C)cc(NC(=O)c2cc(C)n(Cc3cccs3)c2C)c1	MARV entry inh inconclusive, Shiga toxin inh 53, Cycloheximide cs 49
O=C(Nc1ccc2c(c1)OCCO2)C1CCCN(S(=O)(=O)Cc2ccccc2)C1 (stereo not given)	Shiga toxin inh 72, Cycloheximide cs 56
O=C(CCn1c(=O)oc2ccccc21)Nc1ccc(C(=O)O)cc1	none
Cc1ccc(-c2nc(=S)c3c(n2Cc2ccco2)CCCC3)cc1	none
COc1ccc(-c2csc(N3C(=O)C4C5c6ccccc6C(c6ccccc65)[C@@H]4C3=O)n2)cc1 (stereo not given in full)	none
CC(=O)c1cccc(NC(=S)NC(=O)c2ccccc2Cl)c1	Shiga toxin inh 83, Cycloheximide cs 21
Cc1c(Cl)cnc(NC(=O)CSc2n[nH]c(N)n2)c1Cl	none (no result: MARV entry inh, Shiga toxin inh, Cycloheximide cs, LASV entry inh)
CC1=NN(Cc2ccccc2)C(=O)/C1=C\c1ccc(N(C)C)cc1	Shiga toxin inh 32, Cycloheximide cs 31, AMA1 RON2 block inconclusive
COc1ccc(-c2noc3c2-c2nc(-c4c(F)cccc4F)sc2CC3)cc1	none (no result: MARV entry inh, LASV entry inh)
CC(C)c1cc(C(=O)N2CCCC(Nc3ccc(F)cc3)C2)n[nH]1 (stereo not given)	Cycloheximide cs 19
COc1ccc(/C=C\c2nc(=O)c3ccccc3o2)cc1	MARV entry inh inconclusive, Shiga toxin inh 135, Cycloheximide cs 60, LASV entry inh inconclusive
COc1ccnc(CSC(N)=Nc2cccc(C(F)(F)F)c2)c1	Cycloheximide cs 25
O=c1c2ccccc2nnn1CSc1nnc(-c2ccco2)o1	Cycloheximide cs 20, LASV entry inh inconclusive
COc1cccc2cc(C(=O)N3CCCCCCC3)c(=O)oc12	MARV entry inh inconclusive, Shiga toxin inh 44, Cycloheximide cs 32
CCCc1nc2ccc(C)cn2c1Cc1ccc(OC)cc1C	none (no result: MARV entry inh, Shiga toxin inh, Cycloheximide cs, LASV entry inh)
CN(C1CCCCC1)S(=O)(=O)c1ccc(NC(=O)c2ccc(Br)o2)cc1	LASV entry inh 11µM
O=C(Nc1ccc2c(c1)OCCO2)C1CCN(C(=O)c2ccccc2)CC1	Shiga toxin inh 106, Cycloheximide cs 21
CCCCN(Cc1ccco1)C(=O)c1cc2c(=O)[nH]c3ccc(C)cc3c2s1	none (no result: MARV entry inh, LASV entry inh)
CCN(CC)c1ccc2cc(NC(=O)CCC(=O)O)c(=O)oc2c1	MARV entry inh 1.8µM, LASV entry inh inconclusive
O=Cc1cc2ccccc2nc1SCc1ccc(Cl)cc1	MARV entry inh inconclusive, LASV entry inh 10µM
CCOC(=O)C1(Cc2ccccc2C)CCCN(C(=O)CCc2cccnc2)C1 (stereo not given)	Shiga toxin inh 33, Cycloheximide cs 32
O=C(CSCc1ccccc1Cl)NNC(=S)Nc1ccccc1	Cycloheximide cs 11
O=C(N/C=C/c1ccccc1)Nc1ccc(Cl)cc1	Shiga toxin inh 198, Cycloheximide cs 74, LASV entry inh inconclusive
O=C(Nc1sc2c(c1C(=O)O)CCC2)C(=O)N1CCOCC1	none (no result: MARV entry inh, LASV entry inh)
Cc1ccc(NC(=O)n2ncc3c(C)cccc32)cc1F	Shiga toxin inh 105.9, Cycloheximide cs 72.1 (no result: MARV entry inh, LASV entry inh)
Brc1ccc(-c2nc(N/N=C/c3cccnc3)c3ccccc3n2)cc1	MARV entry inh inconclusive, Shiga toxin inh 103, Cycloheximide cs 32
Cc1cc(=O)n2nc(N3CCC(C(=O)Nc4c(C)cccc4C)CC3)sc2n1	none (no result: Shiga toxin inh, Cycloheximide cs, AMA1 RON2 block)
Cn1cc([N+](=O)[O-])c(C(=O)Nc2nccs2)n1	Cycloheximide cs 30 (no result: MARV entry inh, LASV entry inh)
Cc1ccc(C)c(OCc2cc(C(=O)N3CC[C@H](O)C3)no2)c1	Shiga toxin inh 92, Cycloheximide cs 34 (no result: MARV entry inh, LASV entry inh)
Cc1cc(C)cc(Cn2cc(CN3CC(N4CCN(Cc5ccccc5F)CC4)CS3(=O)=O)nn2)c1 (stereo not given)	none (no result: MARV entry inh, Shiga toxin inh, Cycloheximide cs, LASV entry inh)
CCn1cc2nc(SCC(=O)Nc3cc(OC)ccc3OC)n(Cc3ccc(Cl)cc3)c(=O)c2n1	MARV entry inh 12.6µM (no result: Shiga toxin inh, Cycloheximide cs, AMA1 RON2 block)
Cc1ccc(C(=O)NCC(=O)N2CCN(c3ccccc3O)CC2)s1	none (no result: MARV entry inh, Shiga toxin inh, Cycloheximide cs, LASV entry inh)
O=C(NN=Cc1ccc(N(CCCl)CCCl)cc1Cl)c1cccnc1	MARV entry inh 1.6µM, LASV entry inh inconclusive (no result: Shiga toxin inh, Cycloheximide cs)
O=C(O)CCCC(=O)OCc1c(-c2ccccc2)ncc2ccccc12	none (no result: MARV entry inh, Shiga toxin inh, Cycloheximide cs, LASV entry inh)
N#Cc1ccc(CSc2nnc(Nc3ccccc3)s2)cc1	none
C=CCN(C(=O)Cn1nc(C)n2c(cc3cc(C)ccc32)c1=O)c1ccccc1	none (no result: MARV entry inh, LASV entry inh)
CCSc1nnc(-c2c[nH]c3ccccc23)o1	MARV entry inh inconclusive, Shiga toxin inh 88, Cycloheximide cs 44
Cc1ccc(NC(=O)COC(=O)c2cc(=O)c3cc(F)ccc3o2)cc1	none (no result: Shiga toxin inh, Cycloheximide cs)
O=C(Nc1ccccc1N1CCOCC1)c1cccc(F)c1	none (no result: LASV entry inh)
Cc1cccc(NC(=O)CSc2ccc(-c3ccco3)nn2)c1	Cycloheximide cs 19.8

Source: PubChem
